TRHR agonist = TRH receptor (human) agonism. TRHR cells, calcium flux fluo-8, FDSS agonist mode. activation, % at 2 µM. 360,000 compounds, 0.18% hits; also: 0% is about no effect
Target sequence (P34981 whole entry, looked up): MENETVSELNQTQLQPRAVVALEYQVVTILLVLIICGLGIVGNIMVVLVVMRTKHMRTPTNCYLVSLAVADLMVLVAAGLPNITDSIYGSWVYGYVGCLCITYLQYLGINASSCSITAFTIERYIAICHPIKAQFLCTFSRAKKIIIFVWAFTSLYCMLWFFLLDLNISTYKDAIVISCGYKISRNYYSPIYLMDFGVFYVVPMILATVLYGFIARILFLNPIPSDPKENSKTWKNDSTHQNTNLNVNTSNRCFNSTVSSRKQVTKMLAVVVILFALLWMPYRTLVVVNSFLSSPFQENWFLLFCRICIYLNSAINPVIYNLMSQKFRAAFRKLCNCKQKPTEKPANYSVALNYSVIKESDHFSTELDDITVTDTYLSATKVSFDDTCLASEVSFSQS
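Steps: seed TRHR cells overnight; add fluo-8 no-wash Ca dye, RT 30 min–1.5 h; record 10 s baseline; pin-transfer compounds; monitor fluorescence 1 cycle/s for the agonist window. Calcium increases flag candidate agonists.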
GRP78 ERSR act = ER stress response induction in glioma; 420,000 compounds, 0.02% hits; U87-MG GRP78 promoter luciferase reporter, 16 h; Potency, µM, for inactives: at the top dose activation, hits mostly activators; active = well fitted activation curve with a large enough effect; also: potency is read from the fitted curve at half-maximal effect; series mostly up to about 76 µM; % of control where 0% means no effect; nearly all actives have a fitted effect of over 35% in size
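Stably transfected U87-MG glioma cells carrying a GRP78-based luciferase sensor; 16 h compound incubation. Luminescence end-point read 10 min after Bright-Glo addition at room temperature.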
D1 ag = activates the human D1 dopamine receptor. HEK293 T-REx D1 cells, calcium flux, agonist mode. activation, % at 2 µM. 360,000 compounds, 1% hits; also: 0% is about no effect
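Inducible HEK293 T-REx D1 cells, force-coupled to calcium signalling, were plated at 4000 cells/well with tetracycline and held overnight at 30 C. After no-wash calcium dye loading, compound-evoked calcium rise over 180 s flagged agonists.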
D1 potentiator = potentiators of human D1 dopamine receptor; P21728; HEK293 TREx D1 cells, calcium flux, dopamine EC20 potentiation; potentiation, % at 10 µM; 360,000 compounds, 0.036% hits; in the data active = potentiation above about 30%; also: 0% is about no effect
D1 antag = human D1 dopamine receptor antagonism; P21728; HEK293 TREx D1 cells, calcium flux, dopamine EC80; hits give low values; activity change, negative = inhibition, % at 10 µM; 360,000 compounds, 3.2% hits; in the data active = activity change below about -30%; also: % is scaled to controls: 0 for no effect and ±100 for the full control effect
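Using tetracycline-induced force-coupled D1 Hek293 cells and a calcium dye, signals were followed for 180 s after compound, then for 180 s after EC80 dopamine, to detect inhibitors.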
TRHR enhancer = TRH receptor (human) allosteric enhancement; 360,000 compounds, 0.66% hits; enhancement, % at 2 µM; P34981; TRHR cells, fluo-8 calcium fluorescence, EC20 TRH enhancement; AID 493056; in the data active = enhancement above about 30%; also: 0% is about no effect
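Enhancer read-out: after compound pinning and an initial kinetic agonist-mode read, an EC20 of TRH (10 nM final) was injected and fluo-8 calcium signal (Ex 480/Em 530) followed at 1 s/cycle for 100 cycles in TRHR-expressing cells.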
* hit, by the source's call; · = no result shown; ! = not confirmed by another sample. Compounds with a hit are over-represented: about 4% of the library has one in this group of screens. Rule as the data show it, unless noted: active = activation above about 30%; inactive = the rest.

SMILES	TRHR agonist	GRP78 ERSR act	D1 ag	D1 potentiator	D1 antag	TRHR enhancer
O=C(COC(=O)c1ccc[nH]c1=O)NCCCc1ccccc1	1	1%	1	6	-17	0
O=C(CC1C(=O)N(c2ccccc2)C(=O)N1Cc1ccco1)Nc1ccccc1 (configuration not stated)	0	2%	1	-1	-44*	1
Cc1ccc(SCCC(=O)Nc2ccc(Br)c(C)c2)cc1	-1	7%	10	-11	-33*	-1
CN(C)CCN(C(=O)c1ccc(S(=O)(=O)N2CCc3ccccc32)cc1)c1nc2ccc(F)cc2s1	0	-1%	2	-11	-36*	-22
C=CCc1ccccc1OCC(O)CN1CCN(c2ccc(OC)cc2)CC1 (configuration not stated)	-1	0%	5	-8	-64*	-1
O=C(Nc1ccc(-c2noc(-c3cccs3)n2)cc1)c1cccnc1	1	-6%	-1	-1	-5	4
CCN(CC)c1ccc2cc(-c3nc(-c4cc(OC)c(OC)c(OC)c4)no3)c(=O)oc2c1	122*	0%	153*	-1	-29	13
Cc1ccc(CSCCNC(=O)c2cccc([N+](=O)[O-])c2)cc1	-1	-4%	19	-7	-43*	8
COc1cc(OC)cc(C(=O)NCC2Cc3cccc(-c4nc(C)cnc4C)c3O2)c1 (configuration not stated)	·	-1%	·	·	·	·
Cc1cccc(N2C(=O)c3cccc4c(N(C)CCO)ccc(c34)C2=O)c1	-1	-4%	200*	0	-3	-4
O=c1c2cc(NC(=S)N3CCCC3)ccc2nc2n1CCCCC2	0	-1%	1	10	0	0
COc1ccc(CCn2c(C(C)C)nc3oc4ccccc4c(=O)c3c2=O)cc1	-1	-4%	0	-11	-6	-2
CN1CCC(=O)N(C(CSc2ccc(Br)cc2)c2ccccc2)CC1 (configuration not stated)	·	0%	·	·	·	·
COc1ccc(NC2=C(C(C)=O)C(c3ccc(OC)c(OC)c3)C(C(C)=O)C(C)(O)C2)cc1 (configuration not stated)	0	-2%	0	5	-86*	1
COc1ccc(O[C@H]2C=C[C@@H](c3ccccc3)O[C@H]2COC(=O)N2CCCCC2)cc1	·	-4%	·	·	·	·
O=C(Cn1cccn1)N1CCCC(N2CCN(c3cccc(C(F)(F)F)c3)CC2)C1 (configuration not stated)	0	-3%	3	-2	6	0
Cc1ccc(S(=O)(=O)N(C)c2ccc(OCC(=O)OCc3cccc(Br)c3)cc2)cc1	·	-6%	·	·	·	·
CC1(C)OC(=O)C(=NNc2ccc(Br)cc2)C(=O)O1	0	5%	6	-4	0	4
O=C1C(=O)C(c2cc(O)c(O)c(O)c2)Oc2cc(O)cc(O)c21 (configuration not stated)	·	-1%	·	·	·	·
COC(=O)c1ccc(N)c(CS(=O)(=O)c2ccc(Cl)cc2)c1	-1	-2%	0	-3	-4	-3
COc1ccc(-c2ccc(C(=O)Nc3ccc(OC)nc3)c3occc23)c(C)c1	·	0%	·	·	·	·
Cc1ccc(-n2nc3c(=O)n(CCCC(=O)NCCc4ccccc4)nc(C)c3c2C)cc1	0	4%	4	1	4	-4
O=C(C1CC1)N1CCc2cc(S(=O)(=O)N(CCO)Cc3ccccc3)ccc21	0	-3%	11	-5	-40*	-5
Nc1nccnc1C(=O)OCC(=O)NCCc1ccc(Cl)cc1	1	-2%	0	7	-47*	-4
COc1ccc(N2CC(NC(=O)COc3ccccc3)CC2=O)cc1OC (configuration not stated)	1	-2%	5	-1	·	-3
SMILES	TRHR agonist	GRP78 ERSR act	D1 ag	D1 potentiator	D1 antag	TRHR enhancer
O=C(NCCCn1ccnc1)c1cc(-c2ccncc2)nc2ccccc12	0	-6%	3	1	5	1
CC(C)OCCCNC(=O)Nc1cccc2ccccc12	0	7%	2	-4	-5	-2
COc1cccc(C(=O)NCCc2csc(-c3cccc(F)c3)n2)c1OC	-1	-3%	-1	-4	-8	-3
CCCCCc1cc(=O)oc2c(C(CCN(CC)CC)c3ccc(OC)cc3)c(OC)cc(OC)c12 (configuration not stated)	2	-7%	40*	-13	-39*	4
Cc1ccc(C)c(NC(=O)CN(C)S(=O)(=O)c2cccc3cccnc23)c1	0	-1%	4	0	8	32*!
Cc1cccc(/C=C2\Sc3ccc(C(=O)N4CCOCC4)cc3N(C)C2=O)c1	0	1%	5	5	-9	0
COC(=O)C1=C(C)NC(=O)NC1c1c(O)ccc2ccccc12 (configuration not stated)	0	-2%	1	-1	8	35*
COc1cc(C(=O)Nc2ccc3c(c2)C(=O)c2ccccc2C3=O)cc(OC)c1OC	-1	-2%	4	-7	-50*	5
CCn1cc([N+](=O)[O-])c(C(=O)Nc2ccc3c(c2)OCCO3)n1	-1	3%	0	-7	-75*	-15
O=c1[nH]c2ccccc2cc1CN(CC1CCCO1)S(=O)(=O)c1ccccc1 (configuration not stated)	0	-2%	-1	-7	-35*	-20
COc1ccc(CC(=O)Nc2ccc(F)c(Cl)c2)cc1S(=O)(=O)N1CCOCC1	1	-5%	13	-6	-35*	1
Cc1nc2cc(NC(=O)Nc3ccc(Br)cc3)ccc2o1	1	3%	20	-8	-24	1
CCOC(=O)c1sc2ncn(CC(=O)Nc3cc(C)cc(C)c3)c(=O)c2c1C	0	-2%	2	2	3	6
Cc1cc2c(s1)c1cnn(Cc3cc(Cl)ccc3F)c(=O)c1n2C	-1	·	0	0	-12	-1
CCc1ccc(S(=O)(=O)c2cn(Cc3ccccc3)c3cc(F)c(F)cc3c2=O)cc1	1	-2%	3	1	-2	-1
O=C1CC[C@@H](C(=O)NCC2Cc3cc(Cl)cc(-c4ccc5[nH]ccc5c4)c3O2)N1 (some centres not stated)	·	-2%	·	·	·	·
Cn1ccnc1SCC(=O)Nc1cccc2ccccc12	0	0%	2	-7	-34*	-8
CCOC(=O)Cn1c(C(=O)OCC)cc2sccc21	-2	-1%	2	-6	-30*	13
N#Cc1ccc(NC(=O)COc2ccccc2C(=O)Nc2ccccc2)cc1	·	0%	·	·	·	·
